PubChem BioAssay (EPA / NIEHS)
Calls of active or inactive are those of the source. How the source made its calls: active means hit-call score of the fitted dose curve at least 0.9, where 1 is the maximum; inactive means score below 0.9.

Experiment: BSK_4H_Eotaxin3: BioMAP Diversity Plus: 4H Assay for Eotaxin 3 Biomarker Activity (AID 2283000)
Conditions: primary human endothelial cells (HUVEC); actives raise or lower the signal
Experimental: BSK_4H is a cell-based, multiplexed-readout assay that uses umbilical vein endothelium, a human vascular primary cell, with measurements taken at 24 hours after chemical dosing in a 96-well plate.BSK_4H_Eotaxin3 is an assay component measured in the BSK_4H assay. It measures Eotaxin-3 antibody related to regulation of gene expression using ELISA technology.Data from the assay component BSK_4H_Eotaxin3 was analyzed into 1 assay endpoint. This assay endpoint, BSK_4H_Eotaxin3, was analyzed with bidirectional fitting relative to DMSO as the negative control and baseline of activity. Using a type of binding reporter, gain or loss-of-signal activity can be used to understand changes in the signaling as they relate to the gene CCL26. Furthermore, this assay endpoint can be referred to as a primary readout, because this assay has produced multiple assay endpoints where this one serves a signaling function. To generalize the intended target to other relatable targets, this assay endpoint is annotated to the cytokine intended target family, where the subfamily is chemotactic factor.
The levels of cell surface (or secreted, indicated by the prefix "s") biomarker endpoints were measured by ELISA. Overt cytotoxicity to cells in confluent adherent cultures (all systems other than the BT system) was assessed by measuring total protein levels using sulforhodamine B (SRB) staining in parallel cultures at the time of biomarker measurements, indicated as SRB endpoints. For proliferation assays for adherent cell types, individual cell types are cultured at sub-confluence and relative cell numbers quantified by SRB staining at time points optimized for each system (48 h: 3C and CASM3C systems; 72 h: BT and HDF3CGF systems; 96 h: SAg system). SRB was performed by staining cells with 0.1% SRB after fixation with 10% TCA and reading wells at 560 nm.Viability and proliferation of PBMC (T cells) was quantified by Alamar Blue reduction for the SAg and BT systems. For PBMC viability (referred to as PBMC Cytotoxicity within the assay endpoint names), cells were plated (75,000/well in a 96-well plate) and then chemical samples added for 1 h before addition of activators, SEB and TSST-1 (20 ng/mL final concentration each). Cells were incubated for 90 h. Then, Alamar Blue (20 uL/well) (Invitrogen, Cat DAL1100) was added for 6 h, and the plates were read with a fluorescence microplate reader at 546/580 nm (excitation/emission). For PBMC proliferation, cells were plated and activated as above but incubated for only 16 h prior to addition of Alamar Blue. Plates were read after 6 h.

Structure (SMILES)	AC50	outcome
CC1=C(/C=C/C(C)=C/C=C/C(C)=C/CO)C(C)(C)CCC1	15.6 µM (active)	
Cc1cccc(Nc2cc(Cl)nc(SCC(=O)O)n2)c1C		inactive
CCCCN(CCCC)CCCC		inactive
O=C(O)CCCCC(=O)O		inactive
Cc1ccc(N(C)C)cc1		inactive
NCCO		inactive
C=CCc1ccc(O)c(OC)c1		inactive
Cc1ccc(C)c(C)c1		inactive
CC=Cc1ccc(O)c(OC)c1		inactive
Cc1c(C(=O)O)c(O)cc2c1C(=O)c1c(O)c([C@@H]3O[C@H](CO)[C@@H](O)[C@H](O)[C@H]3O)c(O)c(O)c1C2=O		inactive
CC(CO)OC(C)CO (stereo not given) (tested in a mixture with another compound)		inactive
CCCCc1ccc2c(n1)[C@@H](c1ccc(OC)cc1C[C@H](C)C(=O)O)[C@H](C(=O)O)[C@H]2c1ccc2c(c1)OCO2		inactive
c1cc(-c2ccncc2)ccn1		inactive
CCCCCCC(=O)OCC		inactive
COc1cc(C=O)ccc1O		inactive
CCCCCCCCCCC		inactive
Cc1cc(=O)[nH]c(=S)[nH]1		inactive
CCOC(=O)C(C)(C)Oc1ccc(Cl)cc1		inactive
Nc1ccc2c(c1)C(=O)c1ccccc1C2=O		inactive
CCCCCC(=O)O		inactive

Structure (SMILES)	AC50	outcome
Nc1nc(N)c2nc(CNc3ccc(C(=O)N[C@@H](CCC(=O)O)C(=O)O)cc3)cnc2n1		inactive
COC(=O)c1ccc(O)cc1		inactive
CCCCCCCC=O		inactive
COCCOCCOC		inactive
CNCc1cc(F)ccc1Oc1ccc(Cl)c(Cl)c1		inactive
OC[C@@H](O)[C@@H](O)[C@H](O)[C@H](O)CO		inactive
FC(F)(F)C(F)(F)C(F)(F)C(F)(F)C(F)(F)C(F)(F)CCI		inactive
COc1ccc(C)cc1N		inactive
C[C@]12C=CC(=O)C=C1CC[C@@H]1[C@@H]2C(=O)C[C@@]2(C)[C@H]1CC[C@]2(O)C(=O)CO		inactive
Cc1ccc(C)c(O)c1C		inactive
CN1CCN(Cc2cc(-c3ccc4[nH]c(=O)oc4c3)co2)[C@@H](c2ccc(F)cc2)C1		inactive
C=CCOC(=O)c1ccccc1C(=O)OCC=C		inactive
Oc1ccc2c(c1)OC[C@@H](N1CCC(O)(c3ccc(F)cc3)CC1)[C@H]2O		inactive
CCOC(=O)CCC(=O)OCC		inactive
O=C(N[C@@H](Cc1ccccc1)[C@@H](O)C(=O)N1C[C@@H](O)[C@@H](O)C1)c1cc2cc(Cl)ccc2[nH]1		inactive
CCOc1ccc2c(c1)C(C)=CC(C)(C)N2		inactive
Nc1ccccc1N		inactive
CCCCCCOCCO		inactive
CCCCC(CC)COC(=O)CC(C(=O)OCC(CC)CCCC)S(=O)(=O)O (stereo not given)	36.5 µM (active)	
CCCCCCCCCCCCCO	38.8 µM (active)	
